The target of experiment [1] is RAC-alpha serine/threonine-protein kinase (Homo sapiens) (UniProt P31749). The conditions noted are these: at 0.1 µM.
Experiment [2] has the same target. The conditions noted are these: at 1 µM.
Experiment [3] has as its target RAC-beta serine/threonine-protein kinase (Homo sapiens) (UniProt P31751). The following applies: at 0.1 µM.
Experiment [4] has the same target. The conditions noted are these: at 1 µM.
For experiment [5], the target named is RAC-gamma serine/threonine-protein kinase (Homo sapiens) (UniProt Q9Y243). The following applies: at 0.1 µM.
The target is the same in experiment [6]. The conditions noted are these: at 1 µM.
Experiment [7] has as its target G protein-coupled receptor kinase 6 (Homo sapiens) (UniProt P43250). The conditions noted are these: at 0.1 µM.
Experiment [8] shares this target. The following applies: at 1 µM.
Experiment [9] deals with T1, Rhodopsin kinase GRK7 (Homo sapiens) (UniProt Q8WTQ7).
T1 sequence (whole entry): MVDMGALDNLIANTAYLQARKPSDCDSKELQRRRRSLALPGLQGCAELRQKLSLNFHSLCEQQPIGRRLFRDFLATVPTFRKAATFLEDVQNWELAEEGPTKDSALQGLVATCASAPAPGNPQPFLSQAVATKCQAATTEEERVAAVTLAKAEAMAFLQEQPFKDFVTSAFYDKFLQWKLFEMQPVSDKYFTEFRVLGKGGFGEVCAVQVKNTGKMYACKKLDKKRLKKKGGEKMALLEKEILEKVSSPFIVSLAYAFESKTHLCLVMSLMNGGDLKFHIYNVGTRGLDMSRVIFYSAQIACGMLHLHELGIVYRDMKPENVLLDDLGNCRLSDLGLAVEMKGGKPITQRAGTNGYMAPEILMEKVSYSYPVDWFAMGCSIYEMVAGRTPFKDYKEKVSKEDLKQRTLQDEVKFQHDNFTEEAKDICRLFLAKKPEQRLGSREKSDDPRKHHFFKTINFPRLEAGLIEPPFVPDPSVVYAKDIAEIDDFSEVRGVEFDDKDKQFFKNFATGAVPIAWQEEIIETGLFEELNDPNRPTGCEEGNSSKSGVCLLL
The conditions noted are these: at 0.1 µM.

In experiment [10] the target is T1, Rhodopsin kinase GRK7 (Homo sapiens). The conditions noted are these: at 1 µM.
Experiment [11] concerns the target Serine/threonine-protein kinase MRCK alpha (Homo sapiens) (UniProt Q5VT25). The conditions noted are these: at 0.1 µM.
Experiment [12] shares this target. The conditions noted are these: at 1 µM.
Experiment [13] addresses Serine/threonine-protein kinase MRCK beta (Homo sapiens) (UniProt Q9Y5S2). The conditions noted are these: at 0.1 µM.
Experiment [14] shares this target. The following applies: at 1 µM.
Experiment [15] concerns the target Ribosomal protein S6 kinase alpha-5 (Homo sapiens) (UniProt O75582). The following applies: at 0.1 µM.
Experiment [16] shares this target. The conditions noted are these: at 1 µM.
Experiment [17] addresses Ribosomal protein S6 kinase alpha-4 (Homo sapiens) (UniProt O75676). The following applies: at 0.1 µM.
Experiment [18] has the same target. The following applies: at 1 µM.
In experiment [19] the target is Ribosomal protein S6 kinase beta-1 (Homo sapiens) (UniProt P23443). The following applies: at 0.1 µM.
Experiment [20] shares this target. The conditions noted are these: at 1 µM.

Each structure is given as a SMILES string.

Sequence of RAC-gamma serine/threonine-protein kinase (Homo sapiens) (Q9Y243 whole entry): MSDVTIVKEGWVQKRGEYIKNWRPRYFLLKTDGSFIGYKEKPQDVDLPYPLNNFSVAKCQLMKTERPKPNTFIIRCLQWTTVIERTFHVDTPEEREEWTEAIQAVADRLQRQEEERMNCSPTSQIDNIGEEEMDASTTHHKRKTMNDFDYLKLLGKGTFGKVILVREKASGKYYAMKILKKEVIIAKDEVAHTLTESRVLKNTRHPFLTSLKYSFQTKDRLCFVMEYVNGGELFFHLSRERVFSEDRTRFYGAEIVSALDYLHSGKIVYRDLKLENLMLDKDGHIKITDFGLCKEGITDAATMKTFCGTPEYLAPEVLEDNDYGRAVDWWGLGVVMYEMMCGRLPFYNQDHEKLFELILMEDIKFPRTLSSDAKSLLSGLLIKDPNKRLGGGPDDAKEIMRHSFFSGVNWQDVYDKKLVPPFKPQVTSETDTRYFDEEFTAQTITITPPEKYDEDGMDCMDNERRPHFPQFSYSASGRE
Sequence of RAC-alpha serine/threonine-protein kinase (Homo sapiens) (P31749 whole entry): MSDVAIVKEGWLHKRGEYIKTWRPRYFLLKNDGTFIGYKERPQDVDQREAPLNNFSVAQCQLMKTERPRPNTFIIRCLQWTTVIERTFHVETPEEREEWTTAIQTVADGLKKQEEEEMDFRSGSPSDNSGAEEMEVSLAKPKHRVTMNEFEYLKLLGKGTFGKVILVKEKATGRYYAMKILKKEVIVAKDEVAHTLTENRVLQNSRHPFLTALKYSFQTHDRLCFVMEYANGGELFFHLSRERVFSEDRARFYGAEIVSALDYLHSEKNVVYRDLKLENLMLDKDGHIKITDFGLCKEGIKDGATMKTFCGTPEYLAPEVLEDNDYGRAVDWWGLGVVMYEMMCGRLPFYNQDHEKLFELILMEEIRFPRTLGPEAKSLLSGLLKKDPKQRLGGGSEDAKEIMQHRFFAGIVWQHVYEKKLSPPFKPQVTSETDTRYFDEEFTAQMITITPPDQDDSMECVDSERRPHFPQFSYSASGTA
Sequence of G protein-coupled receptor kinase 6 (Homo sapiens) (P43250 whole entry, looked up): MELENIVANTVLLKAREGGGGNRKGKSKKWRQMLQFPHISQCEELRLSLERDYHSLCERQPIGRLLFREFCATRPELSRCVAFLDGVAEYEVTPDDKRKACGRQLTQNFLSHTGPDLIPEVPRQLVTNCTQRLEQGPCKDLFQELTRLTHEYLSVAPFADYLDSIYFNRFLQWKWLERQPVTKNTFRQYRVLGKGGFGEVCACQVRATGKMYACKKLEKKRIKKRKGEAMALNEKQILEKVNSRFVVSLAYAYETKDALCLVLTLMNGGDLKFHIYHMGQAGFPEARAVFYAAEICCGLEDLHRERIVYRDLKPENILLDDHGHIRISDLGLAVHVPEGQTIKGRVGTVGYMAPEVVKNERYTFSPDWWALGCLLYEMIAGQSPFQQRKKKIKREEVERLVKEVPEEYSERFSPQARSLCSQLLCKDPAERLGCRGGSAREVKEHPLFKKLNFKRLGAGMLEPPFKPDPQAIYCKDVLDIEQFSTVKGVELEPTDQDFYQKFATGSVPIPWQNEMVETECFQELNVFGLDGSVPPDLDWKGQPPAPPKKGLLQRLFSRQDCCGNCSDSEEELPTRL
Sequence of Ribosomal protein S6 kinase beta-1 (Homo sapiens) (P23443 whole entry, looked up): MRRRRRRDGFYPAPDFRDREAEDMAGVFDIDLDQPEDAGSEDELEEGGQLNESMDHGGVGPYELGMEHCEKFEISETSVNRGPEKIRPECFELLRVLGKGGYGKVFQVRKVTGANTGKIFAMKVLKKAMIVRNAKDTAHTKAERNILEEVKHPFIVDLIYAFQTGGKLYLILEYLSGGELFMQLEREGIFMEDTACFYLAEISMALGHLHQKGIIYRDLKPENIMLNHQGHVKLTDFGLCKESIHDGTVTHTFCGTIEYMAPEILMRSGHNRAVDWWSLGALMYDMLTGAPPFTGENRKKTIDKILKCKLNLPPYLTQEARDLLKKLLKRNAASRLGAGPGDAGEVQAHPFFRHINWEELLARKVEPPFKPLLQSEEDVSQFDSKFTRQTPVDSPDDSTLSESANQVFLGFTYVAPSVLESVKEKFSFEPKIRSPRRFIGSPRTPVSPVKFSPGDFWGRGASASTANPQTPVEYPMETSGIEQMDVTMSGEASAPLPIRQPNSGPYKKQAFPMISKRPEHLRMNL
Sequence of Ribosomal protein S6 kinase alpha-4 (Homo sapiens) (O75676 whole entry, looked up): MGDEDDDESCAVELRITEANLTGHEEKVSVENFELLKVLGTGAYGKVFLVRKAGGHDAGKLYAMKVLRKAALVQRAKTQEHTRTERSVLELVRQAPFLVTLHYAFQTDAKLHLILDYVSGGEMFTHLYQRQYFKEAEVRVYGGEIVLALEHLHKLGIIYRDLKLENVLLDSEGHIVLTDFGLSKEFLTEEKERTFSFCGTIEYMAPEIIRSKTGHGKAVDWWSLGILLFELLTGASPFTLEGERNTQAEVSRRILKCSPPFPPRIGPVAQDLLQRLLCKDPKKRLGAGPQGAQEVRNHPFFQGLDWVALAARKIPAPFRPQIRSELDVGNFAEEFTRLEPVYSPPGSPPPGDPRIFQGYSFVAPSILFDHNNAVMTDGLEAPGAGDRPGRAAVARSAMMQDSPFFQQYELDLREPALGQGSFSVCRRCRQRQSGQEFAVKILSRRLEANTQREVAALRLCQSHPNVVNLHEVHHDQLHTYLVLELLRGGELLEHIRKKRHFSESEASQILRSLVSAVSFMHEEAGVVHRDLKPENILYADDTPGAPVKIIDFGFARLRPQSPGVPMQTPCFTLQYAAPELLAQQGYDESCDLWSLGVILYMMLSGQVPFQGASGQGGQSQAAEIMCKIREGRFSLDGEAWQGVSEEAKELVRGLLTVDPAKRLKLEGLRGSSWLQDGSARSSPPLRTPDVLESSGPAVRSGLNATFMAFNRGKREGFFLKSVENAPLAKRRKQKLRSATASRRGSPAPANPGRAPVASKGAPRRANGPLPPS
Sequence of Serine/threonine-protein kinase MRCK beta (Homo sapiens) (Q9Y5S2 whole entry): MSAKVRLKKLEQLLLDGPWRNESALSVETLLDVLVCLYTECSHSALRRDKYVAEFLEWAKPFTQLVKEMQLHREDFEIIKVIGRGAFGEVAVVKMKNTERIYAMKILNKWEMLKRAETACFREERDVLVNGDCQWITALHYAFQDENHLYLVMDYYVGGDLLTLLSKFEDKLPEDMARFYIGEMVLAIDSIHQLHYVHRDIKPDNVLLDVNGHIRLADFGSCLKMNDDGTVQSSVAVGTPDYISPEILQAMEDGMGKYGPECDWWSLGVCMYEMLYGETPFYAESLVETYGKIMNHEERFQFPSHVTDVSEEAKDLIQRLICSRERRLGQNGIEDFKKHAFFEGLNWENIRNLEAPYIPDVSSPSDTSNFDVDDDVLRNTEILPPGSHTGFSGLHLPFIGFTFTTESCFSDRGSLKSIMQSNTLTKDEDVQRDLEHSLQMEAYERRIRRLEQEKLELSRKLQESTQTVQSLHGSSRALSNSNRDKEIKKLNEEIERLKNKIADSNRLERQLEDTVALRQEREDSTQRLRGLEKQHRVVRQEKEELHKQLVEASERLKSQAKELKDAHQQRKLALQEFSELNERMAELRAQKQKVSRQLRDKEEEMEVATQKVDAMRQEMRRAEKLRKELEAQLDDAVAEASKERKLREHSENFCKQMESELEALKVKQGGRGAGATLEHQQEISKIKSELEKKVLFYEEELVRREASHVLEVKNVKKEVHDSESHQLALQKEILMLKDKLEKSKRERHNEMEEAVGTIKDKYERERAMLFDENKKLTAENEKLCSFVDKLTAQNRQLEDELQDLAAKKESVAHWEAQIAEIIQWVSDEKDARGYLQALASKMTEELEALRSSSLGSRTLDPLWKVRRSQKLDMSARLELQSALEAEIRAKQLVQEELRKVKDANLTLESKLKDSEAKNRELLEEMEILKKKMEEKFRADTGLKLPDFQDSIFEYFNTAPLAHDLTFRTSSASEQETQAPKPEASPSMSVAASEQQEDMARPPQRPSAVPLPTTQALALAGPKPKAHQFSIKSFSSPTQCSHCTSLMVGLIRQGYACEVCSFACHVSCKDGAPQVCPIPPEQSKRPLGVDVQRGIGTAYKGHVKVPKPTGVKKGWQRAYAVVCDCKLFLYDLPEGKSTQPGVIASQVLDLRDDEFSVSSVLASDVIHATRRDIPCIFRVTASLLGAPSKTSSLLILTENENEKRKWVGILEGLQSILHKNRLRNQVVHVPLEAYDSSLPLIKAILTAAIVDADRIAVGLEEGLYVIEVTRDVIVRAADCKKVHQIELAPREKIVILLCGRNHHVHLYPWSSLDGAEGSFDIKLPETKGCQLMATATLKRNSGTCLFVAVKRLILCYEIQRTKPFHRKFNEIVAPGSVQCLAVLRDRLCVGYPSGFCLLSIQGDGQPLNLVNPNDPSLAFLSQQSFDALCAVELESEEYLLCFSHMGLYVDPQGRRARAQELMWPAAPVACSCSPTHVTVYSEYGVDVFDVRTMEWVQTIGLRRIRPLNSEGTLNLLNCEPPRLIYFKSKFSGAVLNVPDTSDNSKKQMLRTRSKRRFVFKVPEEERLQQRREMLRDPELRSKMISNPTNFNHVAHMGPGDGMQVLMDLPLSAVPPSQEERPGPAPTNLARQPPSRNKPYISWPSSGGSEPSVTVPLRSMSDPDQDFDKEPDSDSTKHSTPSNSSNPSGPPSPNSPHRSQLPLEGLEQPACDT
Sequence of RAC-beta serine/threonine-protein kinase (Homo sapiens) (P31751 whole entry): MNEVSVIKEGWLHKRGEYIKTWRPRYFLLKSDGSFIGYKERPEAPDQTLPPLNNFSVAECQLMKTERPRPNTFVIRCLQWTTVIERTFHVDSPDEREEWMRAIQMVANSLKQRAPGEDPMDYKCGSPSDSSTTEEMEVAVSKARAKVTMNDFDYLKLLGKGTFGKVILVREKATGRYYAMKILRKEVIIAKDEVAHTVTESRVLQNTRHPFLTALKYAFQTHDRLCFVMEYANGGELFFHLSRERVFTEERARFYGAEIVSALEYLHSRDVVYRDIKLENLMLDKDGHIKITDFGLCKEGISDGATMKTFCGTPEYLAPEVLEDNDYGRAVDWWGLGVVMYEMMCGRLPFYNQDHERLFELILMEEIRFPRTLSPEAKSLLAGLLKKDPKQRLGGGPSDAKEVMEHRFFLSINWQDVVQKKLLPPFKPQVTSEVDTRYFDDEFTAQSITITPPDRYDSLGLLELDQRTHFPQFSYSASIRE

As for `O=C(Nc1n[nH]c2cc(-c3cc(F)ccc3F)ccc12)C1CC1`, the inhibition was found to be 0.77% in [1]; 0.09% in experiment [2]; 1.23% in experiment [3]; 1.89% in [4]; 1.03% in experiment [5]; 2.68% in [6]. For the same compound, the inhibition was 2.61% in experiment [7]; 3.76% in [8]; 1.22% in [9]; 6.2% in experiment [10]; -0.78% in experiment [11]; -3.13% in experiment [12]. For the same compound, the inhibition was -0.23% in experiment [13]; -0.47% in experiment [14]; 1.91% in [15]; 1.12% in [16]; 1.8% in experiment [17]; 3.08% in experiment [18]. Further, the inhibition in experiment [19] was found to be 1.01%; in experiment [20], 1.58%.

In the case of `NS(=O)(=O)c1ccc(Nc2cc(-c3ccc(O)c(F)c3)n[nH]2)cc1`, the inhibition in experiment [1] was -3.05%; in experiment [2] it was -2.1%; in experiment [3] it was -3.37%; in experiment [4], -1.69%; in [5], -3.06%; in experiment [6] it was -2.28%. The inhibition was -2.35% in experiment [7]; -0.57% in [8]; -9.14% in [9]; -0.64% in experiment [10]; -0.79% in experiment [11]; 0.17% in experiment [12]. The inhibition was 0.18% in experiment [13]; 0.15% in experiment [14]; -1.17% in experiment [15]; 8.77% in experiment [16]; -0.21% in [17]; 8.93% in experiment [18]. Further, the inhibition was -2.09% in experiment [19] and 4.29% in experiment [20].

On to `CCc1ccc(Oc2nccc(-c3c(-c4ccc(F)cc4)ncn3C3CCNCC3)n2)cc1`, for which the inhibition in experiment [1] worked out at 2.02%; in experiment [2] it was 3.72%; in [3], 2.05%; in experiment [4], 3.62%; in experiment [5] it was 2.08%; in experiment [6], 11.5%. The inhibition is 3.46% in [7]; 4.51% in [8]; 6.57% in [9]; 7.25% in experiment [10]; 10% in experiment [11]; 12% in [12]. Also, the inhibition in [13] was determined as 0.41%; in experiment [14] it was 4.65%; in [15], 2.63%; in experiment [16], 4.23%; in experiment [17] it was 3.19%; in experiment [18] it was 5.69%. Also, the figures for the inhibition in experiment [19] and in experiment [20] were 1.57% and 5.93%, respectively.

Regarding `Fc1ccc(-c2nc3n(c2-c2ccncc2)CCS3)cc1`, the inhibition in experiment [1] was -2.42%; in experiment [2] it was -2.29%; in experiment [3] it was -1.68%; in [4] it was -1.83%; in experiment [5], -1.74%; in experiment [6], -2.44%. The inhibition is 2.79% in [7]; -0.16% in experiment [8]; 2.77% in experiment [9]; 5.18% in experiment [10]; 0.18% in experiment [11]; 2.85% in [12]. The inhibition came out at 1.28% in [13]; 3.22% in experiment [14]; 2.74% in experiment [15]; 3.92% in experiment [16]; 1.65% in experiment [17]; 5.1% in [18]. In addition, the inhibition is 2.08% in [19] and 2.54% in experiment [20].

`COc1cc(Nc2ncc3c(C)nc(-c4cccc(Oc5ccccc5)c4)n3n2)cc(OC)c1OC`: the inhibition in experiment [1] was 0.97%; in experiment [2] it was 1.22%; in experiment [3], 0.47%; in experiment [4], 1.85%; in experiment [5], 1.02%; in experiment [6] it was 1.43%. In addition, the inhibition was 1.19% in [7]; -5.44% in [8]; -0.36% in experiment [9]; -5.43% in experiment [10]; 0.02% in experiment [11]; -0.11% in experiment [12]. Further, the inhibition in [13] stood at 0.97%; in experiment [14] it was 1.86%; in experiment [15], 8.17%; in [16], 7.74%; in experiment [17], 0.96%; in experiment [18], 2.98%. Further, the inhibition in experiment [19] was 1.98%; in experiment [20], 3.01%.

On to `COc1ccc2cc(-c3c(-c4ccncc4)nc(-c4ccc(S(C)(=O)=O)cc4C)n3C)ccc2c1`, for which the inhibition was found to be 1.8% in experiment [1]; 1.99% in [2]; 2.93% in experiment [3]; 2.26% in experiment [4]; 2.8% in experiment [5]; 4.98% in [6]. Also, the inhibition was 5.87% in experiment [7]; 8.14% in [8]; 4.36% in experiment [9]; 8.69% in [10]; 0.29% in [11]; 1.6% in experiment [12]. Also, the inhibition in experiment [13] is 2.15%; in experiment [14], 1.98%; in experiment [15], 3.82%; in experiment [16] it was 5.44%; in experiment [17], 7.21%; in experiment [18], 9.9%. For the same compound, the inhibition in [19] was found to be 1.75%; in experiment [20], 3.34%.

Values taken from ChEMBL document CHEMBL1961873, “Compounds: GSK PKIS; Assays: Nanosyn kinase panel” (2012).
